Where “and” joins values, the source holds several entries; their conditions need not be identical. Equal values may be shown once. Hit rate of the full screen: of about 5,600 compounds, about 150 (2.7%) showed an effect of 50% or more. The sample holds strong results, similar compounds and a random draw of the others, so the mix is not that of the screen.
Tests used:
[1] = biological target: T1, Protein deacetylase HDAC6 (Homo sapiens) (UniProt Q9UBN7); settings: at 10 µM
T1 sequence (whole entry): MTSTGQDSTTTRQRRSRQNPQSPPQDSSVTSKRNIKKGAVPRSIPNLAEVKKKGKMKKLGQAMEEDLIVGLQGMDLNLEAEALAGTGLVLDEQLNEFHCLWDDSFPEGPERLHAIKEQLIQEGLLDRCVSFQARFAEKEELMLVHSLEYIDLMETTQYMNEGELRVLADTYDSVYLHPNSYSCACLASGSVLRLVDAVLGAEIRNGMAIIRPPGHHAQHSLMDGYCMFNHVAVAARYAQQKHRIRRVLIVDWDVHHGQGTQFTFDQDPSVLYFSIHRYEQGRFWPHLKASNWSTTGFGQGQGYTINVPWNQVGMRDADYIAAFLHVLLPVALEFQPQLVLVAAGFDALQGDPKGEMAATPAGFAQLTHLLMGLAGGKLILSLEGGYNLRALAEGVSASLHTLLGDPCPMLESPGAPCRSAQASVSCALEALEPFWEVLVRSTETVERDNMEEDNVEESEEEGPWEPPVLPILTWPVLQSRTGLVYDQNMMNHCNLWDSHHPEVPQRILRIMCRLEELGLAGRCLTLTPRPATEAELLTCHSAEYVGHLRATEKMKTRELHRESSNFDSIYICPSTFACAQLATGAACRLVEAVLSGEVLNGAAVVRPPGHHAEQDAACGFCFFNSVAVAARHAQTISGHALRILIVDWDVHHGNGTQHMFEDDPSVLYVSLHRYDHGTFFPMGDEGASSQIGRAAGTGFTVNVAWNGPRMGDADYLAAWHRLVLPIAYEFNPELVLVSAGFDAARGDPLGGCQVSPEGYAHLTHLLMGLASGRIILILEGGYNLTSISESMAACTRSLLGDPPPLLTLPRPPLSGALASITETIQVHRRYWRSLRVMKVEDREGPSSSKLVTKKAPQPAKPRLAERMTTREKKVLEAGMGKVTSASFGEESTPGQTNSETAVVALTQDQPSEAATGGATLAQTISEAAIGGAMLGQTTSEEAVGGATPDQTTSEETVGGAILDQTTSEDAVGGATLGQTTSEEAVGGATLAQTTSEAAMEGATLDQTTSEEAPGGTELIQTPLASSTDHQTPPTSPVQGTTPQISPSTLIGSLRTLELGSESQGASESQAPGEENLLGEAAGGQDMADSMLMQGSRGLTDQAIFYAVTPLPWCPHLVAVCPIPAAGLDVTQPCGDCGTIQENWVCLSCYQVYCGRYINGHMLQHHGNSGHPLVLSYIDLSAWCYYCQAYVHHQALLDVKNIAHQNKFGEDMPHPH

[2] = biological target: Protein deacetylase HDAC6 (Homo sapiens) (UniProt Q9UBN7); settings: at 10 µM; remark: listed apart in the source

Molecule | inhibition [1] | inhibition [2] [%]
O=C(O)c1cc([N+](=O)[O-])ccc1NCCCc1ccccc1 | 52.3% | 
Cc1ccc(-c2ccc(C)cn2)nc1 | 70.4% | 
Cc1cc(CCCOc2c(C)cc(-c3noc(C(F)(F)F)n3)cc2C)on1 | -3.38% | 
CC(C)NCC(O)COc1ccc(CC(N)=O)cc1 (configuration not stated) | 8.69% and 11.7% | 
CCCCOc1ccc(C(=O)Nc2ccc(F)cc2F)cc1 | 49% | 
Cc1ccc(-c2[nH]nc3c2C(c2cccc(O)c2)N(c2ccc(C(=O)O)cc2)C3=O)cc1 (configuration not stated) | -3.95% | 
O=c1c2ccccc2nc2n1CCCCC2 | 17.6% | 
C[C@H](N)C(=O)O | -3.75% | 
COc1cccc(/C=N/C=N/c2cccc(OC)c2)c1 | 89.1% | 
NCCNc1ccc(NCCN)c2c1C(=O)c1ccncc1C2=O | 62.5% | 
CCCCOC(=O)c1cc2c(cn1)[nH]c1ccccc12 | 36% | 
Cc1[nH]nc(C(F)(F)F)c1Cc1sc2c(c1C(=O)N1C[C@](C)(O)CO1)c(=O)n(C)c(=O)n2C(C)C | 7.6% | 
COc1cc(C(=O)OCCCN2CCCN(CCCOC(=O)c3cc(OC)c(OC)c(OC)c3)CC2)cc(OC)c1OC | -3.62% | 
Oc1cc(O)cc(O)c1 | 2.03% | 
O=C(NO)c1ccc(O)c(O)c1 | 56.3% | 
O=C(NC1CC1)c1cc(-c2cccs2)on1 | 60.8% | 
Cc1sc(C)c(C(=O)NC2(c3ccc(C(=O)O)cc3)CC2)c1Cc1ccc(C(F)(F)F)cc1 | 3.37% | 
CN(C)c1ccc(/C=C2\C(=O)Nc3ccccc32)cc1 | 96.3% | 
Cc1cc(O)c2c(=O)c3c(O)cc(O)c4c5c(O)cc(O)c6c(=O)c7c(O)cc(C)c8c1c2c(c34)c(c78)c65 | 22.2% | 
O=C(c1ccc2nccnc2c1)N1CCCCC1 | -1.26% | 
O=C(O)CCn1c2c(c3ccccc31)C[C@H](NS(=O)(=O)c1ccc(F)cc1)CC2 | 0.51% | 
CC(C)n1nccc1-c1ncccc1COc1cccc(O)c1C=O | 0.21% | 
O=C(Nc1ccc(C(O)(C(F)(F)F)C(F)(F)F)cc1)c1ccc(C(F)(F)F)cc1 | 0.41% | 
O=C(Nc1ccc(F)cc1)N1CCc2ccccc2C1c1ccc(C(F)(F)F)cc1 (configuration not stated) | -5.96% | 

Molecule | inhibition [1] | inhibition [2] [%]
COc1cc(C(=S)N2CCOCC2)cc(OC)c1OC | 97.4% | 
C/C(=N\c1ccccc1N)c1c(C)cc(=O)n(O)c1O | 2.45% | 
COc1cccc(OC)c1-c1cc(C(=O)NC2(C(=O)O)C3CC4CC(C3)CC2C4)nn1-c1ccnc2cc(Cl)ccc12 (configuration not stated) | 0.43% | 
CSc1cc2c(cc1C(F)(F)F)N(C(=O)Nc1cccnc1)CC2 | 1.32% | 
CCc1nn(CCO)c(CC)c1Oc1cc(C#N)cc(C#N)c1 | -5.93% | 
OC(c1ccc(-c2ccc(CN3CCN(Cc4ccncc4)CC3)cc2)c(F)c1)(C(F)(F)F)C(F)(F)F | -2.34% | 
CCCCOc1ccc(C(=O)CCN2CCCCC2)cc1 | -4.56% | 
N=C1NC(=O)/C(=C/c2ccc(O)cc2)S1 | 14% | 
Cc1ccc(CCCO)c(NCc2ccc3nc(NCCCN4CCOCC4)n(Cc4nc(C)ccc4O)c3c2)c1 | -5.63% | 
O=C(CCCCCCCn1cc(-c2cccnc2)nn1)Nc1ccccc1-c1ccccc1 | -3.08% | 
Cc1ccc(NC2=CC(=O)c3sc(C)nc3C2=O)cc1 | 58.6% | 
CC(C)Oc1ccc2c(=O)c(-c3ccccc3)coc2c1 | -8.43% | 
COc1ccc(C(=O)NCc2ccc(OCCN(C)C)cc2)cc1OC | -3.31% | 
CN1CC(=O)N=C1NC(=O)Nc1cccc(Cl)c1 | 90.4% | 
Nc1ccn([C@@H]2O[C@@](CO)(CCl)[C@@H](O)[C@H]2F)c(=O)n1 | -1.66% | 
Cc1cc(=O)oc2cc(O)ccc12 | -0.81% | 
O=C(CCNNC(=O)c1ccncc1)NCc1ccccc1 | -3.21% | 
c1ccc(N2CCN(Cc3nc4ccccc4[nH]3)CC2)nc1 | 1.74% | 
N#C/C(=C\c1cccn1S(=O)(=O)c1cccc([N+](=O)[O-])c1)S(=O)(=O)c1ccc(F)cc1 | 6.35% | 
NC(=O)c1ccc2[nH]ccc2c1 | -7.83% | 
BISMUTH SUBGALLATE, CHEMBL1592101 |  | -3.52
O=C(O)/C=C/c1ccc(O)c(O)c1 | -0.33% | 
COc1ccc(C(=O)C2CCN(CC(=O)N(Cc3nc4c(c(=O)[nH]3)COCC4)CC3CC3)CC2)cc1 | -1.1% | 

From ChEMBL document CHEMBL4808148, “HDAC6 screening dataset using tau-based substrate in an enzymatic assay yields selective inhibitors and activators” (2021)
